Where a name gives a salt, the structure may show the parent alone. Values without a mark were called inactive.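 Rule for the calls: active = log2 fold change beyond 2 SD from the library mean after excluding viability outliers; inactive = within 2 SD.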
biological target: PARP1 L713F-nLuc biosensor (HCT116) (UniProt P09874); assay: PARP1 L713F-nLuc/akaLuc ratio relative to DMSO control (biosensor stabilization) (fold change); higher = more PARP1 biosensor stabilization (target engagement / stabilizer), active = hit call of the paper; details: stock concentration (mM; final µM = stock mM x 1): 10; 24 h
Sequence (P09874 whole entry L713F, looked up): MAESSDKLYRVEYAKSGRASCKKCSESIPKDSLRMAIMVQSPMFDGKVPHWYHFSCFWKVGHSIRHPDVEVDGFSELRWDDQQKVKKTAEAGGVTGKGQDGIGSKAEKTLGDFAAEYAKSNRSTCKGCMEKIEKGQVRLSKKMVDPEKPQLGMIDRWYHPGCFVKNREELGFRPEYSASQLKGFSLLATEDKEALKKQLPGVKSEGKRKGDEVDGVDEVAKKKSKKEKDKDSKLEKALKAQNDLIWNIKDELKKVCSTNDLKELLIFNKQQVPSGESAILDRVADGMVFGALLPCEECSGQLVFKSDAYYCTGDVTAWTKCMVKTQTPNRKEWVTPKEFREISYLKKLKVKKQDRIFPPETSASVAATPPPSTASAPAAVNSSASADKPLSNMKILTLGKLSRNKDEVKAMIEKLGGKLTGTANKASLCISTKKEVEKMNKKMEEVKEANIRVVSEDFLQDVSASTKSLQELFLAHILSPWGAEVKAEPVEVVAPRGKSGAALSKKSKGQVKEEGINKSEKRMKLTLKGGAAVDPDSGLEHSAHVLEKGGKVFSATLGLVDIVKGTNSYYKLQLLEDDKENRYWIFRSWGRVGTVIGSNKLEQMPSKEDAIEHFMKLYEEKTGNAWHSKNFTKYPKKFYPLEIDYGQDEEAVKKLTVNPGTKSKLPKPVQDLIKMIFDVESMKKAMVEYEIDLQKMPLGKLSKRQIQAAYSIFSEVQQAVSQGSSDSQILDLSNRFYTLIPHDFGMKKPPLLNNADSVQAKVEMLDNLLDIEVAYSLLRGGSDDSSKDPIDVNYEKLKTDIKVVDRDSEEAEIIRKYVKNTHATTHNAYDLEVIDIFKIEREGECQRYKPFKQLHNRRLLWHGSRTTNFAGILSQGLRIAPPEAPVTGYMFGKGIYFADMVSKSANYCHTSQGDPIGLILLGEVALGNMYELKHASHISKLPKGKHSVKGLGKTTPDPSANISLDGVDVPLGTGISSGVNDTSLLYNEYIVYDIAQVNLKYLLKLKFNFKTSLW

SMILES | PARP1 L713F-nLuc/akaLuc ratio
O=C(O)c1ccc(-c2c[nH]c3ncc(-c4ccccc4)cc23)cc1C1CCCC1 | 0.793
C[C@@H]1O[C@@H](O[C@H]2[C@H](OC(=O)[C@]34CCC(C)(C)C[C@H]3C3=CC[C@@H]5[C@@]6(C)C[C@H](O)[C@H](O[C@@H]7O[C@H](CO)[C@@H](O)[C@H](O)[C@H]7O)C(CO)(CO)[C@@H]6CC[C@@]5(C)[C@]3(C)C[C@H]4O)OC[C@H](O)[C@@H]2O)[C@H](O)[C@H](O)[C@H]1O[C@@H]1OC[C@@H](O)[C@H](O[C@@H]2OC[C@](O)(CO)[C@H]2O)[C@H]1O [Platycodin D] | 0.771
Cc1cc(CN)cc(C)c1-c1ncn(C)c1-c1ccnc2cc(F)ccc12 [BI-9321 (trihydrochloride)] | 0.66
CCN(CC)Cc1cc(Nc2ccnc3cc(Cl)ccc23)ccc1O [Amodiaquine (dihydrochloride)] | 1.11
O=C(O)CC[C@H]1CC[C@@](c2cc(F)ccc2F)(S(=O)(=O)c2ccc(Cl)cc2)CC1 | 0.688
CC(=O)N(O)CCCCCNC(=O)CCC(=O)N(O)CCCCCNC(=O)CCC(=O)N(O)CCCCCN [Deferoxamine mesylate] | 0.984
NC(=O)c1ccc[n+]([C@@H]2O[C@H](CO)[C@@H](O)[C@H]2O)c1 [Nicotinamide riboside (chloride)] | 1.17
COc1cc2onc(C)c2cc1NS(=O)(=O)c1cc(Br)ccc1OC | 0.95
Cc1ncccc1-c1cnc(NCc2c(F)ccc3c2CCO3)n2cnnc12 | 1.39
